Consider eleven compounds from ChEMBL document CHEMBL3988442, “University of Dundee, Small-Polar-MMV Screening Library” (2021).

Holding throughout (design): scale not given: direction of the effect not stated beside the values
For experiment [1], the target named is Protein translocase subunit SecA (Escherichia coli (strain K12)) (UniProt P10408). Briefly: Assay to Identify E. coli SecA ATPase Inhibitors. The conditions noted are these: 30 µM. The class given is functional.
The target of experiment [2] is T1, Ubiquitin-activating enzyme e1, putative (Leishmania donovani (strain BPK282A1)) (UniProt E9BSI1).
T1 sequence (whole entry): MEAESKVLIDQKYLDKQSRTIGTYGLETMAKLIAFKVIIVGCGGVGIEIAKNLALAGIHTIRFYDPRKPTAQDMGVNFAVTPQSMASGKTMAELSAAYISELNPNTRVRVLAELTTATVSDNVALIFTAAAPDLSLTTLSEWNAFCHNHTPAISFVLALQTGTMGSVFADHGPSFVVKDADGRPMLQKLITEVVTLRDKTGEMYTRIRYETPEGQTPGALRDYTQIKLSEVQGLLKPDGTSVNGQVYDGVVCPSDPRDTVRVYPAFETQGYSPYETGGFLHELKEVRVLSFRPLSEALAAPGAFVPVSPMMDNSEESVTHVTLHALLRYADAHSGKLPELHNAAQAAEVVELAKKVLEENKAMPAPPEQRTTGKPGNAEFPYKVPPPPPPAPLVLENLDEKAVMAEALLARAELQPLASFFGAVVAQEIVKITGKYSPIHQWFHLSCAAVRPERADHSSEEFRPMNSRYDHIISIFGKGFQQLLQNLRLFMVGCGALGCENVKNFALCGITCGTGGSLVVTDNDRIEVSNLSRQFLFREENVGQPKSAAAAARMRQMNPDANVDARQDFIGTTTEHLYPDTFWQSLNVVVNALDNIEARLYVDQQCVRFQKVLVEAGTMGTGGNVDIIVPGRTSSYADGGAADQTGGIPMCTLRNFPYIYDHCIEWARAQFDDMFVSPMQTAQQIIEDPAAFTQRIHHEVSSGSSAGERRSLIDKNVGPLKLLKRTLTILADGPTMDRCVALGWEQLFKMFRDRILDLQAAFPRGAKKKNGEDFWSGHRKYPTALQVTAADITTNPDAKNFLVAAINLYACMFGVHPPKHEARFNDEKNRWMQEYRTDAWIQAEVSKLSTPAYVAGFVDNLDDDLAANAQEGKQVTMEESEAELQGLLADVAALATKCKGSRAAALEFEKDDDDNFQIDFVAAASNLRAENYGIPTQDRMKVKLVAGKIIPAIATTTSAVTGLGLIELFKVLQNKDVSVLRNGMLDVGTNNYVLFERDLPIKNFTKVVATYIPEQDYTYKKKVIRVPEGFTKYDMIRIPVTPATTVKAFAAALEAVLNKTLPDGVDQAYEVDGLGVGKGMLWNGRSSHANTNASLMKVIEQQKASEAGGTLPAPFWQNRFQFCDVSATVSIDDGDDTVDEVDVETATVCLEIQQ
Briefly: Leishmania donovani Ubiquitin Activating Enzyme (LdE1). In kind it is functional. The conditions noted are these: 30 µM.

For experiment [3], the target named is AMP-activated protein kinase, AMPK (Homo sapiens) (UniProt P54646+O43741+P54619+Q9UGJ0+Q9Y478+Q13131+Q9UGI9). In words: AMP-dependent Kinase enzyme assay. An in vitro enzyme assay that detects ADP turnover that is directly proportional to AMPK activity. This uses naive AMPK that is activated during the assay with MK-8722. In kind it is functional. The conditions noted are these: 30 µM.

Experiment [4] addresses Sialic acid-binding Ig-like lectin 9 (Homo sapiens) (UniProt Q9Y336). In words: Hs-Siglec9 ALPHAscreen SOP 20170721. The conditions noted are these: 10 µM.
In a further experiment the test system is Trypanosoma cruzi. Briefly: Trypanosoma cruzi phosphomannomutase and mannose-1-phosphate guanylyltransferase assay. The class given is functional. As to conditions: 10 µM.
Experiment [5] concerns the target T2, Arginase-2, mitochondrial (Homo sapiens) (UniProt P78540).
T2 sequence (whole entry): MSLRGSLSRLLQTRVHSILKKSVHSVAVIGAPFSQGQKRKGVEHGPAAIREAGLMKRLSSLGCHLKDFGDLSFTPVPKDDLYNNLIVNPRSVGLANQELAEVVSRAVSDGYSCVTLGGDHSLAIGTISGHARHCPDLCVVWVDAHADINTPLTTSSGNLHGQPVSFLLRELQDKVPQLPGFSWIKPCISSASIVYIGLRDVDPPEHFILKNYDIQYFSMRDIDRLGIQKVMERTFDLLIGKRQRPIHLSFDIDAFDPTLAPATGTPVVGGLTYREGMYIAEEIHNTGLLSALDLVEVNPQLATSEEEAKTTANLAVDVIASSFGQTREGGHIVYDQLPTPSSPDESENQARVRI
In words: in vitro enzyme assay to detect the production of urea directly proportional to the activity of Arginase II. Note: in the data most compounds retested in dose-response had high values. The class given is functional. As to conditions: 33.3 µM.

The target in experiment [6] is T3, Proteasome subunit beta (Trypanosoma cruzi) (UniProt O96673).
T3 sequence (whole entry): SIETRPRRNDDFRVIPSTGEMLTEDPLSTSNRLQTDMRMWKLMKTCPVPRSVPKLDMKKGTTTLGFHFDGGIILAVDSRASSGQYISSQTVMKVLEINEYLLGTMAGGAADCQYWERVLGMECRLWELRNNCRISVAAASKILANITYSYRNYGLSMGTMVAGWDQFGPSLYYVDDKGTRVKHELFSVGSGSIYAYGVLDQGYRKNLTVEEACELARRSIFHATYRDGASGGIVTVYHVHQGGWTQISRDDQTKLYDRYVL
Briefly: Trypanosoma cruzi proteasome chymotrypsin-like activity (TcProtChymo) assay. Note: in the data most compounds retested in dose-response had high values. The class given is functional. The conditions noted are these: 9.37 µM.

The next experiment is filed under the species Homo sapiens. In words: To identify inhibition of the IFN signalling (Jak-Stat) pathway via expression of an eGFP reporter gene under the control of an IFN-stimulated response element (ISRE) containing MxA promoter. In kind it is functional. The conditions noted are these: 30 µM. In general terms: In a reporter assay the amount or activity of a reporter protein is the signal.

In experiment [7] the target is T4, Tyrosyl-tRNA synthetase, putative (Trypanosoma cruzi (strain CL Brener)) (UniProt Q4DSP6).
T4 sequence (whole entry): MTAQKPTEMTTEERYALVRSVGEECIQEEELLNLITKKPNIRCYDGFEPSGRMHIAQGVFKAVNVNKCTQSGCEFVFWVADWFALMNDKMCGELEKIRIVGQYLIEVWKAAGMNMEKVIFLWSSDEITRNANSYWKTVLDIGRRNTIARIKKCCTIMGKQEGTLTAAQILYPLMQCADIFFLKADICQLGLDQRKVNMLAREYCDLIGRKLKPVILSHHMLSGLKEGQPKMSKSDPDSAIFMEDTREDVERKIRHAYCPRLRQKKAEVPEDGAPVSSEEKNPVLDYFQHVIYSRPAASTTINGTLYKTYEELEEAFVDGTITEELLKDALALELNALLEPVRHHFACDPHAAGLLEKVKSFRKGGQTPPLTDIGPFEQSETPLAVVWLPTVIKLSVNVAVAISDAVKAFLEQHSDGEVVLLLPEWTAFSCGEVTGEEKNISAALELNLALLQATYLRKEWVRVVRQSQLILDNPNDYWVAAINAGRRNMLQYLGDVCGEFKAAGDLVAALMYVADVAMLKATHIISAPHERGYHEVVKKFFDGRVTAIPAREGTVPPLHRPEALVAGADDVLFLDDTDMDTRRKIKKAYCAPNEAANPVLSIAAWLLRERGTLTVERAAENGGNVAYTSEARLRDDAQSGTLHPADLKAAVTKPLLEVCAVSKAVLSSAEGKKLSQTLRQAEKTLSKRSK
In words: Trypanosoma cruzi tyrosyl tRNA synthetase (TcYRS) _High Tyrosine SOP. Note: in the data most compounds retested in dose-response had high values. The class given is functional. The conditions noted are these: 30 µM.

Experiment [8] addresses T4, Tyrosyl-tRNA synthetase, putative (Trypanosoma cruzi (strain CL Brener)). In words: Trypanosoma cruzi tyrosyl tRNA synthetase (TcYRS) SOP. In kind it is functional. The conditions noted are these: 30 µM.
Experiment [9] deals with Chromo domain-containing protein 1 (Saccharomyces cerevisiae (strain ATCC 204508 / S288c) (Baker's yeast)) (UniProt P32657). In words: ScCHD-1 Enzyme Inhibition Assay. Note: in the data most compounds retested in dose-response had high values. The class given is functional. The conditions noted are these: 30 µM.

For some of these results: Potency and affinity values are given separately.

Sequence of Protein translocase subunit SecA (Escherichia coli (strain K12)) (P10408 whole entry): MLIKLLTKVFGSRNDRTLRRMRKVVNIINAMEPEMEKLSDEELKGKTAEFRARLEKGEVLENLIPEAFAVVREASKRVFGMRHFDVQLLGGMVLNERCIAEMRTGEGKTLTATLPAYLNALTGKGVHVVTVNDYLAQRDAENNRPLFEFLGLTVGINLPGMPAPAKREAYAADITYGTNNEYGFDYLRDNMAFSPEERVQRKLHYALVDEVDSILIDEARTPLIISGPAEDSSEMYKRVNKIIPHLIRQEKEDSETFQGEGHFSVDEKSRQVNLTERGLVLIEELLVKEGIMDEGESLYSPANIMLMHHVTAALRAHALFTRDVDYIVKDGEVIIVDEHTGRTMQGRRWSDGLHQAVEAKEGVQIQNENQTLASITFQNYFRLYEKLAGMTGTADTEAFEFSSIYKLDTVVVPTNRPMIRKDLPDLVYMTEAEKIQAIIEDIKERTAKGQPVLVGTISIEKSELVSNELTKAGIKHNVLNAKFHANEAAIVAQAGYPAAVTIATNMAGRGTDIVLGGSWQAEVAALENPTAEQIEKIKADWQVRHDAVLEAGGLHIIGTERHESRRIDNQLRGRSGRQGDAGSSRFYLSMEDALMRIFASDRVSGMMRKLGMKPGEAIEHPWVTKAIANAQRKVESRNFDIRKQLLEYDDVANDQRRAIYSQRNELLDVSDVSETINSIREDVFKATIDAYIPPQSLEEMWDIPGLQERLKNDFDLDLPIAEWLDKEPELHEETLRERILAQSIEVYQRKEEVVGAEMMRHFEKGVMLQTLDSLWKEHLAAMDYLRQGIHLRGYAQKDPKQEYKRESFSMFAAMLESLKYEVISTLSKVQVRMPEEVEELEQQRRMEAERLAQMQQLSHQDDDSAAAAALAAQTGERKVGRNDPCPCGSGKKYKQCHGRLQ
Sequence of Sialic acid-binding Ig-like lectin 9 (Homo sapiens) (Q9Y336 whole entry): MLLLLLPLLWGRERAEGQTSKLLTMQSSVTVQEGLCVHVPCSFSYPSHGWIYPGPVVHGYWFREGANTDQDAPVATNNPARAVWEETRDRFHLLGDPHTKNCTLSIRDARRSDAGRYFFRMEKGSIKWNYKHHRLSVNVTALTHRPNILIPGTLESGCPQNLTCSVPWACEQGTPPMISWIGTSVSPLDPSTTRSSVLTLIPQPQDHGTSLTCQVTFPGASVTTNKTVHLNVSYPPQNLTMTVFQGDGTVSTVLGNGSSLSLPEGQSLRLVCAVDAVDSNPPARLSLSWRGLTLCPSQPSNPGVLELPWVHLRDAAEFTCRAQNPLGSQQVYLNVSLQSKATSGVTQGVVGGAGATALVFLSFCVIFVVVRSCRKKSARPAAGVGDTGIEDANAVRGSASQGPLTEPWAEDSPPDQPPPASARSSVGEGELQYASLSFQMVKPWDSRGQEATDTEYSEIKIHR
Sequence of Chromo domain-containing protein 1 (Saccharomyces cerevisiae (strain ATCC 204508 / S288c) (Baker's yeast)) (P32657 whole entry, the tested form may be a part): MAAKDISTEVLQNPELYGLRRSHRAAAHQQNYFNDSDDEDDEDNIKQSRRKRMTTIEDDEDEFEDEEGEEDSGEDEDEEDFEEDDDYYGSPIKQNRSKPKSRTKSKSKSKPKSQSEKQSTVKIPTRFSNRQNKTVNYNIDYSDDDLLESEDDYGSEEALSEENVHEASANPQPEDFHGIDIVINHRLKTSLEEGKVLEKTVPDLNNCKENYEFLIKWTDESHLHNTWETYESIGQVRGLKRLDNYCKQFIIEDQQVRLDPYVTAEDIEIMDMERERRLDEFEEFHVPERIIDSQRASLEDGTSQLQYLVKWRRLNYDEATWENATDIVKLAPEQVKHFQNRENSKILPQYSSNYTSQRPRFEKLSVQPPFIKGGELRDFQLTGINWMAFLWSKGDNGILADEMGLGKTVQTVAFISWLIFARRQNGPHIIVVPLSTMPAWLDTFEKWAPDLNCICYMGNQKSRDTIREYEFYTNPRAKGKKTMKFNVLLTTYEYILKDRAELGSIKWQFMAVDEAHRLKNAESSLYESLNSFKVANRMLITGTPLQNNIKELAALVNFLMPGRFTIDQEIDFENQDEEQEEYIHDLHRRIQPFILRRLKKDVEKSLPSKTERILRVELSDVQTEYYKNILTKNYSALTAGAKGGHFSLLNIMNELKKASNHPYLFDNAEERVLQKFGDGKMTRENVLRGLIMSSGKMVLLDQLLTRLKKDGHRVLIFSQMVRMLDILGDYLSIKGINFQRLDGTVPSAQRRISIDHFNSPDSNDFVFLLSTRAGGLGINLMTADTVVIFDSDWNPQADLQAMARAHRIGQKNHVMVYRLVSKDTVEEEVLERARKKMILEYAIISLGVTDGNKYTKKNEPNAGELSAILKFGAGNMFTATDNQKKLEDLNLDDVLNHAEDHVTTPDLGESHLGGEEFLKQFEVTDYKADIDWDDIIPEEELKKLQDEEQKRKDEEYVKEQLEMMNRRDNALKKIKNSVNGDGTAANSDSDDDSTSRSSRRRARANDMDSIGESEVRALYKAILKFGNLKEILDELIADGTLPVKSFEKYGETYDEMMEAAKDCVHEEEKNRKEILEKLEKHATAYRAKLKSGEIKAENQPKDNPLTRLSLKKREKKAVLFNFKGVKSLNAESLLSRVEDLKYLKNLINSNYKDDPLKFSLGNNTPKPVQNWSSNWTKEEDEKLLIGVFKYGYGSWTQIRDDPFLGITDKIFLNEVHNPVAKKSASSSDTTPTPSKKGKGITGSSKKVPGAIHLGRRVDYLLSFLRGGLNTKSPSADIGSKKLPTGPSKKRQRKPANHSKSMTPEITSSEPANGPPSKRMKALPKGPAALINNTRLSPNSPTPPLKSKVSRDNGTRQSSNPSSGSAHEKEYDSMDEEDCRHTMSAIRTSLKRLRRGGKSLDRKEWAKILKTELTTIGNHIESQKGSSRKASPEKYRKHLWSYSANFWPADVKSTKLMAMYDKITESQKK

Consider `O=C(NC1CCS(=O)(=O)C1)N1CCN(c2cnccn2)CC1` (stereo unspecified), for which the Percent Effect was -3.53% in experiment [1]; 24.3% in experiment [2]; -10.3% in experiment [3]; 4.95% in [4]; 1.58% in the experiment with Trypanosoma cruzi; -3.14% in [5]. In addition, the Percent Effect in [6] was 11.1%; in the experiment listed under Homo sapiens it was 15.6%; in experiment [7] it was 4.95%; in experiment [8] it was 6.1%; in experiment [9], -6.05%.

`O=C(C1CCC1)N1CCN(C(=O)c2cnccn2)[C@H]2CS(=O)(=O)C[C@H]21`: the Percent Effect in [1] was -0.271%; in experiment [2], 13.5%; in experiment [3], -3.89%; in experiment [4] it was 16.5%; in the experiment on Trypanosoma cruzi, 7.34%; in [5] it was 0.476%. The Percent Effect in experiment [6] is 9.65%; in the experiment filed under Homo sapiens it was 3.49%; in [7] it was 4.76%; in experiment [8], 17.1%; in [9] it was -3.81%.

Regarding `Cc1ncoc1C(=O)N1C[C@H]2CCC[C@@]2(COCC2CCOCC2)C1`, the Percent Effect in experiment [1] was -3.5%; in [2] it was 0%; in [3], 4.71%; in [4], -0.295%; in the experiment with Trypanosoma cruzi it was 1.66%; in experiment [5] it was 1.59%. The Percent Effect is 22.3% in experiment [6]; -6.69% in the experiment filed under Homo sapiens; 2.16% in [7]; 7.69% in experiment [8]; 5.48% in experiment [9].

As for `CC(=O)N1CCCC(c2ccc(Nc3nc(C)cc(C)n3)cn2)C1` (stereo unspecified), the Percent Effect was -3.24% in experiment [1]; 5.33% in experiment [2]; 9.18% in experiment [3]; 0.842% in experiment [4]; -1.18% with Trypanosoma cruzi; 3.5% in [5]. The Percent Effect in experiment [6] is -2.2%; in the experiment listed under Homo sapiens, 4.23%; in experiment [7], 3.19%; in experiment [8], 14.1%; in experiment [9] it was -7.25%.

`Cc1nn(CCO)c(C)c1CNC1CCc2c(Cl)cccc21` (stereo unspecified): the Percent Effect in experiment [1] was -3.63%; in experiment [2], 8%; in experiment [3] it was -5.26%; in experiment [4], 16.9%; with Trypanosoma cruzi, 8.67%; in [5], 46.9%. For the same compound, the Percent Effect in experiment [6] is 0.174%; in the experiment listed under Homo sapiens, 8.33%; in experiment [7], 1.64%; in experiment [8], 8.64%; in experiment [9], -14.3%.

In the case of `CN(C)C(=O)CN1CCC2(CCN(Cc3nccs3)CC2)C1=O`, the Percent Effect in experiment [1] is -0.585%; in [2] it was 10.7%; in experiment [3], 0.545%; in experiment [4], -5.07%; with Trypanosoma cruzi it was -9.46%; in experiment [5], -60.4%. For the same compound, the Percent Effect is 12.5% in experiment [6]; 13.1% in the experiment listed under Homo sapiens; -12.5% in [7]; 5% in experiment [8]; -7.73% in [9].

For the compound `O=C(NCc1cccnc1)C1=NN(c2ccccc2)C(=O)CN1`, the Percent Effect is -0.966% in experiment [1]; 18.9% in experiment [2]; 8.77% in experiment [3]; 14.9% in [4]; 0.293% in the experiment on Trypanosoma cruzi; 26.1% in experiment [5]. Moreover, the Percent Effect in experiment [6] is 15%; in the experiment filed under Homo sapiens, -2.67%; in experiment [7], 6.45%; in [8] it was 18.5%; in experiment [9] it was -8.57%.

As for `Cc1cc(CNC(=O)C2CCCCN2C(=O)OC(C)(C)C)no1` (stereo unspecified), the Percent Effect in experiment [1] was -4.46%; in experiment [2], 2.7%; in experiment [3] it was -5.58%; in experiment [4], 0.833%; in the experiment on Trypanosoma cruzi, -2.83%; in experiment [5], 0.744%. Moreover, the Percent Effect is 1.29% in experiment [6]; 4.89% in the experiment filed under Homo sapiens; 3.23% in [7]; 13.6% in experiment [8]; -3.75% in experiment [9].

With `Cc1cc(-c2cnc(NCc3cccnc3)nc2C(C)C)on1`, the Percent Effect in experiment [1] is -6.62%; in experiment [2], 2.67%; in experiment [3] it was 40.6%; in experiment [4], -1.45%; in the experiment with Trypanosoma cruzi, -3.74%; in experiment [5] it was -2.1%. Also, the Percent Effect in experiment [6] was 3.79%; in the experiment listed under Homo sapiens, 56.7%; in experiment [7], 1.06%; in experiment [8], 1.28%; in experiment [9], -1.52%.

For the compound `COc1ccnc(N2CCN(C(=O)Cc3ccc(C)s3)CC2)n1`, the Percent Effect in experiment [1] was -2.28%; in experiment [2], -2.6%; in experiment [3] it was 5.06%; in experiment [4], 8.15%; in the experiment on Trypanosoma cruzi, 2.84%; in experiment [5] it was -0.632%. Also, the Percent Effect in [6] is 13.8%; in the experiment listed under Homo sapiens, -7.95%; in experiment [7] it was 9.52%; in [8], 25.9%; in [9] it was -9.7%.

With `O=C1CC(c2cccnc2)c2c(c(C(=O)O)cn2-c2ccccc2)N1` (stereo unspecified), the Percent Effect is -3.57% in [1]; 6.67% in experiment [2]; -32.4% in experiment [3]; -0.792% in [4]; -3.14% with Trypanosoma cruzi; 6.16% in experiment [5]. Also, the Percent Effect was 14.6% in experiment [6]; 11.4% in the experiment listed under Homo sapiens; 3.17% in [7]; 10.3% in experiment [8]; -8.81% in [9].
